In the supplement of paper PMC12669032:

Tests used:
Assay in all cases: growth AUC relative to DMSO control (median of replicates) (fraction); higher = more growth (less inhibition), active = hit call of the paper
Details in all cases: 20 µM; 24 h;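 active = AUC reduced over 20% with Padj below 0.05 in at least 2 of 3 replicates; inactive = otherwise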
[1] = system: Akkermansia muciniphila
In short: (§1)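 Each value is the median of three biological replicates, grown on separate days, of a gut bacterial monoculture incubated anaerobically at 37 °C in mGAM with 20 µM compound (1% DMSO). Cultures started at OD600 0.05 and were read at OD600 hourly for 24 h, with the minimum OD set to 0. Area under the growth curve was normalised to the plate median of solvent-only wells, or to row and column medians on the industrial chemical plate.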

[2] = system: Bacteroides caccae
In short: as §1

[3] = system: Bacteroides clarus
In short: as §1

[4] = system: Bacteroides dorei
In short: as §1

[5] = system: Bacteroides stercoris
In short: as §1

[6] = system: Bacteroides thetaiotaomicron
In short: as §1

[7] = system: Bacteroides uniformis
In short: as §1

[8] = system: Bifidobacterium longum subsp. longum
In short: as §1

[9] = system: Clostridium difficile
In short: as §1

[10] = system: Collinsella aerofaciens
In short: as §1

[11] = system: Coprococcus comes
In short: as §1

[12] = system: Escherichia coli ED1a
In short: as §1

[13] = system: Escherichia coli IAI1
In short: as §1

[14] = system: Eubacterium rectale
In short: as §1

[15] = system: Fusobacterium nucleatum subsp. animalis
In short: as §1

[16] = system: Lactobacillus gasseri
In short: as §1

[17] = system: Lactobacillus paracasei
In short: as §1

[18] = system: Odoribacter splanchnicus
In short: as §1

[19] = system: Parabacteroides distasonis
In short: as §1

[20] = system: Parabacteroides merdae
In short: as §1

Measured: growth AUC

CCOC(=O)Nc1cccc(OC(=O)Nc2ccccc2)c1
inactive: [1] 0.899 | [2] 1.06 | [3] 0.961 | [4] 1 | [5] 0.889 | [6] 0.998 | [7] 0.95 | [8] 0.944 | [9] 0.986 | [10] 0.977 | [11] 0.933 | [12] 1.01 | [13] 1.03 | [14] 0.901 | [15] 0.894 | [16] 1.24 | [17] 0.908 | [18] 0.986 | [19] 0.967 | [20] 0.949

CCC(C)Nc1c([N+](=O)[O-])cc(C(C)(C)C)cc1[N+](=O)[O-] (stereo not given)
inactive: [1] 0.988 | [2] 0.953 | [3] 0.939 | [4] 0.98 | [5] 1.11 | [6] 0.931 | [7] 0.945 | [8] 0.81 | [9] 0.938 | [10] 0.959 | [11] 0.975 | [12] 1.01 | [13] 0.939 | [14] 0.995 | [15] 1.02 | [16] 0.938 | [17] 1.01 | [18] 1.02 | [19] 0.919 | [20] 0.966

CS(=O)(=O)c1cc(C(F)(F)F)ccc1C(=O)c1cnoc1C1CC1
inactive: [1] 1 | [2] 1.08 | [3] 1.01 | [4] 1.02 | [5] 0.921 | [6] 1.02 | [7] 0.994 | [8] 0.982 | [9] 1.05 | [10] 1 | [11] 1.02 | [12] 1.01 | [13] 1.01 | [14] 1.04 | [15] 0.93 | [16] 1.04 | [17] 0.826 | [18] 1.1 | [19] 1.05 | [20] 1.02

Oc1ccc(Cl)cc1
inactive: [1] 0.989 | [2] 0.997 | [3] 0.952 | [4] 1.01 | [5] 0.981 | [6] 0.997 | [7] 0.987 | [8] 0.971 | [9] 0.981 | [10] 0.988 | [11] 0.989 | [12] 0.967 | [13] 0.951 | [14] 0.921 | [15] 0.941 | [16] 0.968 | [17] 1 | [18] 1.01 | [19] 1.05 | [20] 0.988

Nc1ccc(Cc2ccc(N)c(Cl)c2)cc1Cl
inactive: [1] 0.988 | [2] 0.994 | [3] 0.981 | [4] 1.01 | [5] 0.931 | [6] 0.971 | [7] 0.968 | [8] 1.02 | [9] 1 | [10] 1 | [11] 1 | [12] 1.01 | [13] 1.01 | [14] 1.01 | [15] 0.997 | [16] 1.04 | [17] 1.07 | [18] 1.11 | [19] 1.08 | [20] 1

N#Cc1c[nH]cc1-c1cccc2c1OC(F)(F)O2
active: [19] 0.759
inactive: [1] 0.837 | [2] 0.959 | [3] 0.918 | [4] 0.953 | [5] 0.85 | [6] 0.953 | [7] 0.999 | [8] 0.91 | [9] 0.978 | [10] 0.992 | [11] 1.05 | [12] 0.969 | [13] 0.978 | [14] 0.857 | [15] 0.888 | [16] 0.866 | [17] 0.908 | [18] 0.985 | [20] 0.88

CON(C)C(=O)Nc1ccc(Br)cc1
inactive: [1] 0.941 | [2] 1.01 | [3] 0.988 | [4] 0.992 | [5] 1.16 | [6] 1.02 | [7] 0.993 | [8] 1.18 | [9] 0.952 | [10] 1.1 | [11] 1.05 | [12] 1.02 | [13] 1 | [14] 1.02 | [15] 1.07 | [16] 1.15 | [17] 1.02 | [18] 1.01 | [19] 0.983 | [20] 1.01

COC(=O)C(C)N(C(=O)c1ccco1)c1c(C)cccc1C (stereo not given)
inactive: [1] 1.07 | [2] 0.872 | [3] 0.984 | [4] 0.85 | [5] 0.985 | [7] 0.88 | [8] 1.1 | [9] 0.941 | [10] 0.913 | [11] 0.96 | [12] 0.971 | [13] 0.981 | [14] 1.06 | [15] 1.04 | [16] 0.86 | [17] 1.06 | [18] 0.938 | [19] 1 | [20] 0.918
active: [6] 0.727

CC1=NNC(=O)N(/N=C/c2cccnc2)C1
inactive: [1] 0.995 | [2] 1.01 | [3] 0.98 | [4] 1.04 | [5] 1.01 | [6] 1.02 | [7] 1.04 | [8] 0.993 | [9] 1.07 | [10] 1.1 | [11] 1.02 | [12] 0.993 | [13] 0.991 | [14] 1 | [15] 1.02 | [16] 1.01 | [17] 0.988 | [18] 1.03 | [19] 1.01 | [20] 0.996

CS(=O)(=O)c1ccc(C(=O)C2C(=O)CCCC2=O)c(Cl)c1COCC(F)(F)F
inactive: [1] 1.07 | [2] 1.02 | [3] 0.988 | [4] 0.999 | [5] 1.02 | [6] 0.989 | [7] 0.989 | [8] 1.01 | [9] 0.979 | [10] 1.03 | [11] 1.01 | [12] 1.01 | [13] 0.994 | [14] 1.04 | [15] 1.05 | [16] 0.917 | [17] 0.989 | [18] 1.14 | [19] 0.944 | [20] 1.01

CCOC1Oc2ccc(OS(C)(=O)=O)cc2C1(C)C (stereo not given)
inactive: [1] 1.03 | [2] 0.907 | [3] 0.978 | [4] 0.889 | [5] 0.897 | [6] 0.987 | [7] 0.993 | [8] 1.01 | [9] 0.99 | [10] 0.916 | [11] 0.943 | [12] 0.949 | [13] 0.964 | [14] 1.16 | [15] 0.903 | [16] 0.891 | [17] 0.98 | [18] 1.15 | [19] 0.879 | [20] 0.927

CCN(CC)N=O
inactive: [1] 1 | [2] 1 | [3] 1 | [4] 1.04 | [5] 1.04 | [6] 1.01 | [7] 1 | [8] 1.05 | [9] 1.02 | [10] 0.991 | [11] 1.01 | [12] 1.01 | [13] 1.04 | [14] 0.996 | [15] 0.998 | [16] 1.04 | [17] 0.981 | [18] 0.979 | [19] 1 | [20] 1.01

Nc1ccc(Cl)cc1
inactive: [1] 1.01 | [2] 1.03 | [3] 1.02 | [4] 1 | [5] 1.03 | [6] 1.05 | [7] 1.02 | [8] 1.04 | [9] 1 | [10] 0.972 | [11] 1.03 | [12] 1.02 | [13] 1 | [14] 1.05 | [15] 1.08 | [16] 0.939 | [17] 0.955 | [18] 1.1 | [19] 1.05 | [20] 1.02

CCOP(=S)(OCC)Oc1ccc2c(C)c(Cl)c(=O)oc2c1
active: [19] 0.748
inactive: [1] 1.1 | [2] 0.952 | [3] 0.957 | [4] 0.98 | [5] 0.891 | [6] 0.934 | [7] 0.95 | [8] 0.968 | [9] 1 | [10] 1 | [11] 1 | [12] 1.02 | [13] 1.01 | [14] 1.11 | [15] 1.01 | [16] 0.991 | [17] 0.998 | [18] 1.01 | [20] 0.897

CC(C)(O)C(Cl)(Cl)Cl.CC(C)(O)C(Cl)(Cl)Cl.O
inactive: [1] 1.08 | [2] 1.01 | [3] 1 | [4] 0.973 | [5] 1.12 | [6] 1.05 | [7] 1.02 | [8] 0.917 | [9] 1.03 | [10] 0.999 | [11] 1.04 | [12] 1.01 | [13] 1.02 | [14] 0.942 | [15] 1.1 | [16] 1.06 | [17] 1.02 | [18] 0.967 | [19] 1.05 | [20] 0.987

ClC(Cl)=C(c1ccc(Cl)cc1)c1ccc(Cl)cc1
inactive: [1] 1.1 | [2] 0.933 | [3] 0.961 | [4] 0.953 | [5] 1.18 | [6] 0.956 | [7] 1.01 | [8] 1.05 | [9] 0.969 | [10] 0.842 | [11] 0.914 | [12] 1 | [13] 0.986 | [14] 1.02 | [15] 1.03 | [16] 0.938 | [17] 0.921 | [18] 1.02 | [19] 0.985 | [20] 0.909

Cl.NC1=NCCN1Cc1ccc(Cl)nc1
active: [18] 0.507
inactive: [1] 1.03 | [2] 1.03 | [3] 1.02 | [4] 0.975 | [5] 1.14 | [6] 1.04 | [7] 1.01 | [8] 1.02 | [9] 1.06 | [10] 1.03 | [11] 1.13 | [12] 1.04 | [13] 1.03 | [14] 0.945 | [15] 1.06 | [16] 1.02 | [17] 1.06 | [19] 1.02 | [20] 1.05
